The test can be described thus: blockers of AIP-driven agr signalling in S. aureus – RNAIII-GFP reporter, flow cytometry, primary screen (AID 527).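 Further: 0% = AIP-stimulated control and 100% = unstimulated bacteria without AIP.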 The conditions noted are these: S. aureus RN6390 RNAIII-GFP reporter, AIP-induced, flow cytometry 3 h, at 2 µM, stronger effect = higher value. For orientation: A flow cytometer gives signals particle by particle.
Where [1] appears, read: measured here: inhibition of GFP MFI.

SMILES strings stand for the structures. Out of some 24,000 compounds screened, about 65 (0.3%) were called active.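 How the source made its calls: active means share of bacteria positive for the green fluorescent reporter and its mean brightness both inhibited by 50% or more; inactive means the rest, inconclusive results apart.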 What follows is part of a selection rich in actives, with near analogues and random picks from the rest.

The term inhibition denotes the drop in the measured response relative to a control, in per cent. For `O=C(NC1=NCCS1)[C@H](Cc1ccccc1)N1C(=O)c2ccccc2C1=O`, the inhibition was -2% (inactive). The inhibition under setting [1] was -7.9%.
Taken in the same sequence, the figures for `O=C(CCS(=O)(=O)Cc1ccccc1F)NCCCN1CCCCC1` were -1.8% (inactive) and -2.4%.
On the same counts, the results for `COc1ccc(NC(=O)CCNC(=O)Cn2ccc3ccccc3c2=O)c(OC)c1` are -1.1% (inactive) and -13.6%.
On the same counts, the results for `Cn1c(COc2ccc(Cl)cc2)nc2ccccc2c1=O` are -6.8% (inactive) and -42.8%.
For the molecule `CCOC(=O)c1ccc(Nc2cc(C)nc3nc(C)nn23)cc1`, the inhibition was -5.5% (inactive). In addition, the inhibition under setting [1] was found to be -32.8%.
On the same counts, the results for `CSc1ccc(NC(=O)N2CC(C)OC(C)C2)cc1` (centres undefined) are 0% (inactive) and 1.1%.
Taken in the same sequence, the figures for `CCOc1ccc(/C(O)=C2/C(=O)C(=O)N(Cc3cccnc3)C2c2ccc(N(C)C)cc2)c(C)c1` (centres undefined) were -1.8% (inactive) and -3.1%.
On the same counts, the results for `CC(=O)NC(Cc1ccc(F)cc1)C(=O)O` (centres undefined) are -5.3% (inactive) and -7.6%.
As for `COc1ccc(CC(=O)Nc2ccc(-c3nnc(-c4ccc(C)cc4)o3)cc2)cc1`, the inhibition was 7.6% (inactive). For the same molecule, under setting [1], the inhibition was 35.1%.
Taken in the same sequence, the figures for `O=C(Nc1nccs1)C1CCCN1S(=O)(=O)c1cccc2cccnc12` (centres undefined) were 10.8% (inactive) and 6.8%.
Taken in the same sequence, the figures for `CCOc1ccccc1-n1c(SCC(=O)NCc2ccco2)nnc1-c1ccncc1` were -4.3% (inactive) and -22.1%.
On the same counts, the results for `CCOc1ccc(Cn2nnc(C(=O)Nc3ccc(OC)cc3OC)c2N)cc1` are -0.3% (inactive) and -4.3%.
As to `CC1CCC(NS(=O)(=O)c2ccc3c(c2)n(C)c(=O)c(=O)n3C)CC1` (centres undefined), the inhibition was -0.4% (inactive). The inhibition under setting [1] is 12.3%.
Taken in the same sequence, the figures for `OCc1n[nH]c(CO)n1` were -8.3% (inactive) and -35.9%.
On the same counts, the results for `Cc1nc2ccc(S(=O)(=O)NC(C(=O)N3CCCCCC3)C(C)C)cc2s1` (centres undefined) are 0.8% (inactive) and -1%.
On the same counts, the results for `COc1ccc(N2CCN(C(=O)CNC(=O)c3ccc(C(C)(C)C)cc3)CC2)cc1` are -5.2% (inactive) and -22.7%.
In the case of `Cn1c(=O)[nH]c(=O)c2c1nc(NCCCn1ccnc1)n2Cc1cccc(Br)c1`, the inhibition was -0.5% (inactive). Besides, the inhibition under setting [1] is -1.6%.
In the case of `Cc1ccccc1NC(=O)c1ccccc1`, the inhibition is -2.3% (inactive). Also, the inhibition under setting [1] is -11.3%.
On the same counts, the results for `Cc1cccc(C)c1NC(=O)N1CC=C(n2c(=O)[nH]c3ccccc32)CC1` are 8.3% (inactive) and 17.1%.
Taken in the same sequence, the figures for `CCOC(=O)Cn1c(=O)oc2cc(S(=O)(=O)N(C)Cc3ccco3)ccc21` were -6.4% (inactive) and -10.2%.
On the same counts, the results for `C=CCSc1nnc(Cn2c(=O)sc3ccccc32)n1C` are 24.2% (inactive) and 43.3%.
Regarding `Cc1noc(COc2ccccc2OCC(O)CNC(C)(C)C)n1` (centres undefined), the inhibition is -0.1% (inactive). Moreover, the inhibition under setting [1] was found to be 0.9%.
On the same counts, the results for `COc1ccc(Cl)cc1S(=O)(=O)N1CCN(CC(=O)C(C)(C)C)CC1` are -2.8% (inactive) and -8.9%.
On the same counts, the results for `O=C(NCCCN1CCN(C2CCCCC2)CC1)Nc1ccccc1C(F)(F)F` are -9.7% (inactive) and -13.2%.
Taken in the same sequence, the figures for `Cc1cccc(C2c3c(n(C)c(=O)n(C)c3=O)N=C3c4ccccc4C(=O)C32)c1` (centres undefined) were 1.5% (inactive) and 20.3%.
Turning to `COc1cccc(N2CCN(C3CC(=O)N(c4ccc(Cl)cc4)C3=O)CC2)c1` (centres undefined), the inhibition is -2.7% (inactive). In addition, the inhibition under setting [1] was -50.4%.
On the same counts, the results for `CCCCN(C)C(=O)c1ccc2c(c1)N(CC)C(=O)c1ccccc1S2(=O)=O` are -3% (inactive) and -32.6%.
On the same counts, the results for `C=CCOc1ccc(/C=N/n2cncn2)cc1OC` are 0.5% (inactive) and -15.3%.
Regarding `CCCn1c(C(O)c2ccc(OCC)cc2)nc2ccccc21` (centres undefined), the inhibition was -2.6% (inactive). Moreover, the inhibition under setting [1] was -8.7%.
Taken in the same sequence, the figures for `Cc1ccccc1CN1CCN(C(=O)c2cccc(F)c2)CC1` were -0.2% (inactive) and -10.6%.
On the same counts, the results for `CCN(c1ccc2c(c1)OCO2)S(=O)(=O)c1cc(Br)cc2c1N(C(=O)C1CC1)CC2` are -0.3% (inactive) and 5.6%.
On the same counts, the results for `O=C(CN1C(=O)CCS(=O)(=O)c2ccccc21)NCc1ccc(F)cc1` are -1.6% (inactive) and -8.2%.
`Cc1cccc(N2CCN(Cc3c(C)n(C)n(-c4ccccc4)c3=O)CC2)c1C`: the inhibition was -0.1% (inactive). The inhibition under setting [1] is -1.8%.
Taken in the same sequence, the figures for `Cc1onc(-c2ccccc2)c1C(=O)N1CCOCC1` were 0% (inactive) and 3.7%.
Taken in the same sequence, the figures for `Cc1ccc(S(=O)(=O)NCC(=O)N(CC(=O)NC2CCCCC2)Cc2ccco2)cc1` were 1% (inactive) and 1.8%.
Taken in the same sequence, the figures for `CCN(CC)S(=O)(=O)c1ccc2[nH]cc(C(=O)NCCc3ccccc3)c(=O)c2c1` were -0.1% (inactive) and -2.7%.
On to `O=C(NCc1ccc2c(c1)OCO2)C1CCCN(S(=O)(=O)c2cccs2)C1` (centres undefined), for which the inhibition is 16.2% (inactive). Further, the inhibition under setting [1] is 44.2%.

These data come from PubChem BioAssay AID527 (NMMLSC, 2006).
